In PubChem BioAssay AID1159580 (chemical genetic matrix, 2015):
About 2,000 (36%) of roughly 5,500 compounds were called active. Roughly 18% stayed inconclusive and do not appear here. Cut-off read from the data, not from the text of the source: active = normalized growth mostly below about 0.91 (no sharp cut-off); inconclusive = no clear call, values can overlap the other calls; inactive = mostly above about 0.92. The list shows a part of the results.

Assay: chemical genetic growth profiling, strain panel (AID 1159580);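 note: tested at 20 µM; growth read once vehicle control cultures reached saturation at 30 °C; 1 = growth at the plate median or of vehicle wells; lower values mean less growth of the strain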
Conditions: S. cerevisiae deletion strains, growth OD

Measured: normalized growth

CCCOC(=O)c1c(-c2ccccc2)nc(CC)c(C(=O)SCC)c1CCC
inactive: locus YAL040C, strain CLN3, stronger effect = lower value 1.04 | locus YCL061C, strain MRC1 (second series), stronger effect = lower value 1 | locus YDR150W, strain NUM1, stronger effect = lower value 1.01 | locus YDR363W, strain ESC2, stronger effect = lower value 0.982 | locus YER002W, strain NOP16, stronger effect = lower value 1.01 | locus YGR078C, strain PAC10, stronger effect = lower value 0.974 | locus YNL128W, strain TEP1, stronger effect = lower value 1.09 | locus YNL153C, strain GIM3, stronger effect = lower value 1.02 | locus YNL197C, strain WHI3, stronger effect = lower value 1.02 | locus YNL224C, strain SQS1, stronger effect = lower value 1.04 | locus YNL322C, strain KRE1, stronger effect = lower value 0.993 | locus YOR083W, strain WHI5 (second series), stronger effect = lower value 1.09
